Measurements published in the supplement of paper PMC11732987, “Enantioselective OTUD7B fragment discovery through chemoproteomics screening and high-throughput optimisation” (Communications Chemistry, 2025).
Unmarked numbers belong to inactive results.

What follows are targets tested with ClCC(=O)N1CCC(CC#N)C1 (assay: log2 ratio of Biotin-Ahx-Ub-VS probe labelling (compound/DMSO); higher = less target engagement, active = hit call of the paper (q ≤ 0.05, log2 ratio ≤ -1)). Conditions: compound concentration: 50uM; treatment time: 3 h.
Experimental: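 Round 2 competitive ABPP in HEK293T lysate. Purified HTC-D2B compounds were tested at 50 and 200 µM for 3 h, followed by Biotin-Ahx-Ub-VS enrichment and diaPASEF LC-MS/MS. Values are the average log2 ratio (compound/DMSO) from an unpaired t-test (n=3 treated, n=26 DMSO).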

UniProt P09936, sequence (P09936 whole entry, looked up): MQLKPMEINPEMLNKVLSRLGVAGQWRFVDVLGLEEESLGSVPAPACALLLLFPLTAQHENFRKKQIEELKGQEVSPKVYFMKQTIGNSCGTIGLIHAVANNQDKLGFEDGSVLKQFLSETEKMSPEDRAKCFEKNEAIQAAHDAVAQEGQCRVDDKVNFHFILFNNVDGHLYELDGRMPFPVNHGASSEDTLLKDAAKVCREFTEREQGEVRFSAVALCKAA
UniProt Q86UV5, sequence (Q86UV5 whole entry): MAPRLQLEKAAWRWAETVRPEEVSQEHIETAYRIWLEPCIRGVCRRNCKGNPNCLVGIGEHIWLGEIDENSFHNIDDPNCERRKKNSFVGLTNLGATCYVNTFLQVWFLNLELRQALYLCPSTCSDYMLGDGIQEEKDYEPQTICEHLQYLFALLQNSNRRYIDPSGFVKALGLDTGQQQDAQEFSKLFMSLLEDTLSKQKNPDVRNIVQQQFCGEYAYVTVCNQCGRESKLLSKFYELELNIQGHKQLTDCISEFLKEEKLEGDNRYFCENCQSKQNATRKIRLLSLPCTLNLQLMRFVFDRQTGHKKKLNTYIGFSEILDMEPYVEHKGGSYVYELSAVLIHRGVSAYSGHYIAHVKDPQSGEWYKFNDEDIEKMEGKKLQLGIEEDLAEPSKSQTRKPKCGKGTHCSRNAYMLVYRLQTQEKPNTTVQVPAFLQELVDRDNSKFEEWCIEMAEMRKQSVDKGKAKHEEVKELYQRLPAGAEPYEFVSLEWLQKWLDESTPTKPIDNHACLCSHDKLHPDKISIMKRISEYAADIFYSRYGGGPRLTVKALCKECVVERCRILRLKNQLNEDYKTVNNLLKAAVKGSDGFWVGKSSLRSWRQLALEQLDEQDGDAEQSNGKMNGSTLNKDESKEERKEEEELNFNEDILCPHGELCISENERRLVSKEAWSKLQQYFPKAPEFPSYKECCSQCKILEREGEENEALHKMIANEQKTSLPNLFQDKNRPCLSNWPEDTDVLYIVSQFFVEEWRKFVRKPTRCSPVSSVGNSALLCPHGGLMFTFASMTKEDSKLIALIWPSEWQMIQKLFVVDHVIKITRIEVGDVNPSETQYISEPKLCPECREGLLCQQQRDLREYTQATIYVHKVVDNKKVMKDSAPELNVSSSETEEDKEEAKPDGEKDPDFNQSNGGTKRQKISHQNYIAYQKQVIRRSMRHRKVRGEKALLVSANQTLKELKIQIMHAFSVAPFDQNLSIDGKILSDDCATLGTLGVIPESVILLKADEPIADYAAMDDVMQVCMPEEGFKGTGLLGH
UniProt Q92560, sequence (Q92560 whole entry): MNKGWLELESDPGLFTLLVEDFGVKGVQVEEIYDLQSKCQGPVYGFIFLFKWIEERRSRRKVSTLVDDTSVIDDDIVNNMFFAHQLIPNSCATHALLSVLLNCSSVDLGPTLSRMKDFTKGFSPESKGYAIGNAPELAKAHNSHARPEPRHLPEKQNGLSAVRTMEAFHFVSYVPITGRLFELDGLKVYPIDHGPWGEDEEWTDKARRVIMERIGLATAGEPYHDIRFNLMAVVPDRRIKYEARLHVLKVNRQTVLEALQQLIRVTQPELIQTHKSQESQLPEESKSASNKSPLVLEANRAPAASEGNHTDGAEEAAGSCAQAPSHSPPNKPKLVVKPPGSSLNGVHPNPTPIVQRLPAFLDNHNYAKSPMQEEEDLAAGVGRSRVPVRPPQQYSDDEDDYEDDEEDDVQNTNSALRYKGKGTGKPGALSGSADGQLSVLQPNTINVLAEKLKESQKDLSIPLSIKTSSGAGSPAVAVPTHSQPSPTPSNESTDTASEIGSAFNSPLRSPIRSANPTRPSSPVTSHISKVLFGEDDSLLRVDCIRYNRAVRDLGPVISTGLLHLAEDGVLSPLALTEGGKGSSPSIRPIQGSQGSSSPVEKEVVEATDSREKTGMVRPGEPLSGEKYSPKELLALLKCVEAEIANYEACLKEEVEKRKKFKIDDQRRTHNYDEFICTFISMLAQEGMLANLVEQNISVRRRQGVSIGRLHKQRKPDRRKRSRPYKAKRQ
UniProt Q70EL1, sequence (Q70EL1 whole entry): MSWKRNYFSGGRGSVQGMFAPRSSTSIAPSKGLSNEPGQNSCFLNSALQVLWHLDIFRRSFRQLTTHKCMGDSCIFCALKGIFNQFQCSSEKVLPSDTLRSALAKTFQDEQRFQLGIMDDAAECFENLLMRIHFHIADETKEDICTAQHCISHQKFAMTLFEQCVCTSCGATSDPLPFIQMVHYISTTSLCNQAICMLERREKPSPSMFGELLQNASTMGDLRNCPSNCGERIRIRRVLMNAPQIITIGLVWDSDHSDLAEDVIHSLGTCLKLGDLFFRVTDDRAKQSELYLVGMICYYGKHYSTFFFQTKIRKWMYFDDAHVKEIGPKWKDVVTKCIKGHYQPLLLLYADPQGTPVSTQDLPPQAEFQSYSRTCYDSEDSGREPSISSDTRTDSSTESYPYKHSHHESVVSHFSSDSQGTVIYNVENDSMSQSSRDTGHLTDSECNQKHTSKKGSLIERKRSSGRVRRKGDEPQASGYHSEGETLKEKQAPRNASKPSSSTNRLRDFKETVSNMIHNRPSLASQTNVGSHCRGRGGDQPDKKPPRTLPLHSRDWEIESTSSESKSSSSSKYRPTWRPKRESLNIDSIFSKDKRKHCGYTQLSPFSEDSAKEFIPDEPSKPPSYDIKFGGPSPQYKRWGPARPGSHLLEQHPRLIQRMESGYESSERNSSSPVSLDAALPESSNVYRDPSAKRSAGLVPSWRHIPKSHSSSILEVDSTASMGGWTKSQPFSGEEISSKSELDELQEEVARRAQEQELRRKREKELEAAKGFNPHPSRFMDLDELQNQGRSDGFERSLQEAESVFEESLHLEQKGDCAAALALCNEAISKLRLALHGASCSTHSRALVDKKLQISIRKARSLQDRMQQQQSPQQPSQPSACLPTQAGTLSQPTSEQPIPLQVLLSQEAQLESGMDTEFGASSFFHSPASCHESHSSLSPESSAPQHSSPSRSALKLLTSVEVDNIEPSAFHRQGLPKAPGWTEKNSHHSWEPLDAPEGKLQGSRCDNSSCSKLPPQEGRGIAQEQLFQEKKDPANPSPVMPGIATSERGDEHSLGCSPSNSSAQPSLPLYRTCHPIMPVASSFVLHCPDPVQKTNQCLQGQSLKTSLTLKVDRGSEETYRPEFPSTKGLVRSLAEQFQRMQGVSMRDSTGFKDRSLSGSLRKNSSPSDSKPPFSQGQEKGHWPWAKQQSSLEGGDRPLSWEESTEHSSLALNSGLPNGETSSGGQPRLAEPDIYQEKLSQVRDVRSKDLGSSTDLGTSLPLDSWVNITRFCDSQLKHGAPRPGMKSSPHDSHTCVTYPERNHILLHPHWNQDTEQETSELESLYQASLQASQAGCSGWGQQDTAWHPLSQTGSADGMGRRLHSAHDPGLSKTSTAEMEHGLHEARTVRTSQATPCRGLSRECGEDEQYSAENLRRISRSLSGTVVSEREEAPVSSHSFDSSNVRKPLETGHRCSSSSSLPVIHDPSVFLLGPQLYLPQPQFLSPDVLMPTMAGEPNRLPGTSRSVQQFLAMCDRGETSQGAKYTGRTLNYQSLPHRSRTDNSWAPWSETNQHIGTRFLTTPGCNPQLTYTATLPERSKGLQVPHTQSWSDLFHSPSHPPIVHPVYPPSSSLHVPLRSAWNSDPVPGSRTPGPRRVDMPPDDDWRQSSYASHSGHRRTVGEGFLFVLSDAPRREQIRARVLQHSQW
UniProt P45974, sequence (P45974 whole entry): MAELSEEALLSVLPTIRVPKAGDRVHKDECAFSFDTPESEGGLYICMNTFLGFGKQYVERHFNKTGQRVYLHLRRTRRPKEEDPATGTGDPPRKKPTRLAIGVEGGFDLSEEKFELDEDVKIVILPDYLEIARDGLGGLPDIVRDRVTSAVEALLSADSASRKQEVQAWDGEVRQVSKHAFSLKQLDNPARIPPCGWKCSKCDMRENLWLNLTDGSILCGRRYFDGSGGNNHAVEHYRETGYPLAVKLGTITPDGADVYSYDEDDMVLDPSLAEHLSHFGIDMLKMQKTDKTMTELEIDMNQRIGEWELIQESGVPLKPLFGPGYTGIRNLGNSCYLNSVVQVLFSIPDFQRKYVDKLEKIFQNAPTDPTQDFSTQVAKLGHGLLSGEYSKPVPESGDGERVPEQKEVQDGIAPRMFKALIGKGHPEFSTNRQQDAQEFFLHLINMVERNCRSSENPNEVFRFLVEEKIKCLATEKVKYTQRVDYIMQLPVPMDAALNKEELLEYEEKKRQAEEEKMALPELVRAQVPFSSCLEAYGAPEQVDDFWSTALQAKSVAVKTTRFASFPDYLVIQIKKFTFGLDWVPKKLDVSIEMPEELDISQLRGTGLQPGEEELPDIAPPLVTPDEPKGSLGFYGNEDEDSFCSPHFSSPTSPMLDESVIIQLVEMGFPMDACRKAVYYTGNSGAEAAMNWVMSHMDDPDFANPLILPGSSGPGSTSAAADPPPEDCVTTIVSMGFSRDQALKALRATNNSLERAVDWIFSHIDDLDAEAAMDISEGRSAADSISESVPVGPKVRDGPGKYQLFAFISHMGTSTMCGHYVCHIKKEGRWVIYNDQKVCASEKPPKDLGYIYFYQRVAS
UniProt P15374, sequence (P15374 whole entry): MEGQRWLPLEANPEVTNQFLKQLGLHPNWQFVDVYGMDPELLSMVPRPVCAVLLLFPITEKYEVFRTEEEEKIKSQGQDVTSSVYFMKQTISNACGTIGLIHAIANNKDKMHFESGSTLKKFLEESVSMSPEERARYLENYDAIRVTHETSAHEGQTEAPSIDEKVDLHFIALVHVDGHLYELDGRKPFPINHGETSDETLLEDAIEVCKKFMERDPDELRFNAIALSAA

Target	log2 ratio of Biotin-Ahx-Ub-VS probe labelling
BAP1 (UniProt Q92560)	-0.376
USP38 (UniProt Q8NB14)	0.00826
UniProt Q8TE49	-0.317
UniProt Q70EL2	-0.0717
USP22 (UniProt Q9UPT9)	-0.132
USP15 (UniProt Q9Y4E8)	-0.281
USP42 (UniProt Q9H9J4)	-0.0062
USP48 (UniProt Q86UV5)	-0.0601
FAM105A (UniProt Q9NUU6)	-0.103
USP5 (UniProt P45974)	-0.0602
USP54 (UniProt Q70EL1)	-0.068
USP24 (UniProt Q9UPU5)	-0.155
USP34 (UniProt Q70CQ2)	0.721
UCHL3 (UniProt P15374)	-0.263
ATXN3 (UniProt P54252)	-0.387
USP8 (UniProt P40818)	-0.261
UCHL1 (UniProt P09936)	-0.297
USP16 (UniProt Q9Y5T5)	-0.133
USP25 (UniProt Q9UHP3)	-0.617
USP28 (UniProt Q96RU2)	-0.0624

Same assay, conditions: compound concentration: 200uM; treatment time: 3 h

Target	log2 ratio of Biotin-Ahx-Ub-VS probe labelling
BAP1 (UniProt Q92560)	-0.502
USP38 (UniProt Q8NB14)	-0.302
UniProt Q8TE49	-0.54
UniProt Q70EL2	-0.437
USP22 (UniProt Q9UPT9)	-0.153
USP15 (UniProt Q9Y4E8)	-0.268
USP42 (UniProt Q9H9J4)	0.221
USP48 (UniProt Q86UV5)	-0.185
FAM105A (UniProt Q9NUU6)	0.0672
USP5 (UniProt P45974)	0.0332
USP54 (UniProt Q70EL1)	-0.954
USP24 (UniProt Q9UPU5)	-0.576
USP34 (UniProt Q70CQ2)	-0.382
UCHL3 (UniProt P15374)	-0.193
ATXN3 (UniProt P54252)	-0.524
USP8 (UniProt P40818)	-0.168
UCHL1 (UniProt P09936)	-0.13
USP16 (UniProt Q9Y5T5)	-0.669
USP25 (UniProt Q9UHP3)	-2.11 (active)
USP28 (UniProt Q96RU2)	-0.291
